Sampled rows, rich in hits. Any-hit rate of the full collection: about 9%.
ALOX12 inh: blocks human arachidonate 12S-lipoxygenase. purified 12hLO, xylenol orange hydroperoxide absorbance. Potency, µM (doses to about 108 µM), inactives show at the highest dose activity change, negative = inhibition, hits mostly inhibitors. actives 1.1% (n = 580,000); note: % is set by controls: 0 for no effect and ±100 for the full control effect
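Purified human 12hLO at 150 nM in 25 mM Hepes, 0.01% Triton X-100, pH 7.0, preincubated 15 min at room temperature with compound. Reaction started with 40 uM arachidonic acid, 30 min at room temperature. Hydroperoxide measured by Fe-xylenol orange, 573/405 nm absorbance ratio.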
BAZ2B inh: inhibitors of human BAZ2B bromodomain; AID 504333; actives 4.4% (n = 360,000); AlphaScreen BAZ2B-H3K14Ac peptide displacement; Q9UIF8; Potency, µM (titrated, usually from 114 µM), for inactives: at the highest dose activity change, negative = inhibition, most hits filed as inhibitors; note: % is set by controls: 0 for no effect and ±100 for the full control effect; nearly all actives have a fitted effect of over 60% in size
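Multi-concentration screen (max 110 uM) measuring displacement of acetylated histone H3 peptide from BAZ2B by AlphaScreen, using 50 nM protein, 50 nM peptide and 10 ug/mL streptavidin donor plus Ni-chelate acceptor beads.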
G9a inh: blocks human histone lysine methyltransferase G9a; Q96KQ7; G9a H3K9 monomethylation, AlphaScreen, 2 h; Potency, µM (series often up to 102 µM), inactives show top-dose activity, negative = inhibition, usual class: inhibitors; actives 8.8% (n = 350,000); AID 504332; note: % is set by controls: 0 for no effect and ±100 for the full control effect; nearly all actives have a fitted effect of over 75% in size
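Enzyme 20 nM + cpd, 15 min RT; add b-H3K9 pep 500 nM / SAM 20 uM; 2 h RT; anti-H3K9me1 Ab 0.5 ug/mL + SA donor / anti-rabbit acceptor beads 20 ug/mL each, 10 min; AlphaScreen read.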
PLK1 PBD block: inhibitors of human PLK1 polo-box domain binding. P53350. Plk1 PBD binding of FITC phosphopeptide, fluorescence polarization. Potency, µM, without a hit: max response, negative = inhibition, actives largely listed as inhibitors. actives 2.8% (n = 360,000). AID 720504; note: series mostly up to about 57 µM; % is set by controls: 0 for no effect and ±100 for the full control effect; nearly all actives have a fitted effect of over 65% in size
HP1b chromo inh: inhibitors of HP1-beta chromodomain binding to methylated histone tails; P83916; AlphaScreen HP1-beta / biotin-H3K9me3 peptide binding; Potency, µM (highest dose often 114 µM), for inactives: top-dose activity change, negative = inhibition, actives largely listed as inhibitors; actives 0.56% (n = 390,000); note: nearly all actives have a fitted effect of over 70% in size
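HP1-beta protein (50 nM final) preincubated 30 min at room temperature with biotinylated H3(1-18)K9me3 peptide (50 nM) in PBS pH 7.4, 0.01% Tween-20, then compound added for 30 min. AlphaScreen streptavidin donor/nickel chelate acceptor beads (10 ug/mL final), 30 min dark, luminescence read.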
JMJD2A Tudor: JMJD2A Tudor domain (human) inhibition. O75164. AlphaScreen JMJD2A-Tudor / H3K4me3 peptide binding. Potency, µM (series often up to 114 µM), for inactives: at the highest dose activity change, negative = inhibition, actives largely listed as inhibitors. actives 4.4% (n = 390,000); note: % is set by controls: 0 for no effect and ±100 for the full control effect; nearly all actives have a fitted effect of over 50% in size
Target sequence (O75164 whole entry, looked up, the tested form may be a part): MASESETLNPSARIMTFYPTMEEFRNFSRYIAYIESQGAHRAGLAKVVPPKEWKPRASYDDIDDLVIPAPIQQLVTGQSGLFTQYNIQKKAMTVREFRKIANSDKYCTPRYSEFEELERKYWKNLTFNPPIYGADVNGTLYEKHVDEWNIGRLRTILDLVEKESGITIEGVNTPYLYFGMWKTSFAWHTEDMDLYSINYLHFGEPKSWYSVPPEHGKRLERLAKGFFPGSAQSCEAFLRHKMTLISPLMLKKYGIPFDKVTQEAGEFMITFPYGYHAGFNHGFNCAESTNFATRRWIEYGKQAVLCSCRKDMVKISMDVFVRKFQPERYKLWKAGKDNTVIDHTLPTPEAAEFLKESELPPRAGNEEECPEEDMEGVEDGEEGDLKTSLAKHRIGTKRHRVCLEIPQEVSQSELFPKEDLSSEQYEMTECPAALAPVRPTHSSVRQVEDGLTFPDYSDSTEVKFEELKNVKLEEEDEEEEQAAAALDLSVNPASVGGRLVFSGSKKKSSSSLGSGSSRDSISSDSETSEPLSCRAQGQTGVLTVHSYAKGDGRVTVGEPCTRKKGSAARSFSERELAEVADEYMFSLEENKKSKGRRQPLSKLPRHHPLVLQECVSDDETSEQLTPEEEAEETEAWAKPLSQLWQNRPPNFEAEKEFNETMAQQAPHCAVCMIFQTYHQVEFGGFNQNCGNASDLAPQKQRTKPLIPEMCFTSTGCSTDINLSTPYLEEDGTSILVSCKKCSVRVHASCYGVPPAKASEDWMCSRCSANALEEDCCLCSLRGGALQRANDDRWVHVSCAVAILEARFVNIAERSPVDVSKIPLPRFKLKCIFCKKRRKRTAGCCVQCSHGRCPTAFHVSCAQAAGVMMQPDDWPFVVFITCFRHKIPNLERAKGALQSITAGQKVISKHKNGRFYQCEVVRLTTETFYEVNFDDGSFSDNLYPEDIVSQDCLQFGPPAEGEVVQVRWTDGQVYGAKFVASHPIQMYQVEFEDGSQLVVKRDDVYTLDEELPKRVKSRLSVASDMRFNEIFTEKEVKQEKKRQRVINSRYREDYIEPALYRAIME
The depositor's hits bear a star; ? = inconclusive; . = no result shown; [ ] = another dose, or the depositor's remark. Calls come from the whole dose curve; as a rule, active = well fitted curve in the direction sought with a large enough effect; inconclusive = small, poorly fitted or top-dose-only effect, or another doubt; inactive = no such curve, though single readings can be large; an effect the other way counts as inactive or inconclusive. Potency is the fitted concentration of half-maximal effect.

SMILES | ALOX12 inh | BAZ2B inh | G9a inh | PLK1 PBD block | HP1b chromo inh | JMJD2A Tudor
CC1CCN(C(=O)CCc2nnc3ccc(NCCCN4CCCC4=O)nn23)CC1 | 0% | -2%[57.1 µM] | -3% | -7% | 33% | 3%
C/C(=C\c1ccccc1)CN1CCN(c2ccccc2F)CC1 | ? | -38% | ? | 3% | ? | 5µM*
Cc1cc(C)nc(NN2C(=O)/C(=C/c3ccc(O)cc3)SC2=S)n1 | ? | ? | 28µM* | 71% | -2% | ?
CCOC(=O)Nc1ccc2c(c1)N(C(=O)N(C)C)c1ccccc1CC2 | -25% | -26% | -46%[12.7 µM] | -7% | -7% | -11%
COc1cc(=O)n2c(c1C(=O)N(C)Cc1nonc1C)CCN(C(=O)c1cccc(C)c1C)CC2 | 7% | . | . | . | . | .
CCOC(=O)Cc1c(C)nc2c(C#N)c[nH]n2c1=O | 10% | -6% | 79µM* | 0% | 31% | -24%
COc1cccc(-c2nc(SCC(=O)Nc3ccc4c(c3)OCCO4)c(-c3ccc(C)cc3)[nH]2)c1 | 0% | ? | ? | . | 2% | ?
c1csc(-c2ncc3ccccn23)c1 | -38% | 2% | -23%[59 µM] | -10% | -2% | -28%
COc1ccccc1CNC(=O)c1ccc(-c2ccccc2C(F)(F)F)o1 | -13% | -33% | ? | -5% | 54% | 19%
Cc1ccc(C(=O)NCCn2cc(SCC(=O)Nc3nnc(C)s3)c3ccccc32)cc1 | ? | -6% | 50µM* | -2% | 36% | -22%
Cc1ccc(S(=O)(=O)N2CCN(C)CC2)c(C)c1N(C)S(=O)(=O)c1ccc(Cl)cc1 | -7% | ? | -44%[2.33 µM] | 3% | -2% | -28%
Cn1c(C(=O)Nc2ccccc2)cc2sccc21 | -23% | ? | 1.6µM* | -18% | 5% | -29%
CC(C)(C)c1ccc(C(O)c2ncc(-c3ccc4ccccc4c3)[nH]2)cc1 (stereo not given) | -5% | . | . | -4% | . | .
O=C(OCc1nnc(-c2ccccc2)o1)c1cn(-c2ccccc2)nc1-c1ccccc1 | -7% | 17% | 11%[59 µM] | -5% | 24% | 2%
COc1ccccc1NC(=S)Nc1cccc2cnccc12 | -14% | 2% | 25µM* | 30µM* | -23% | -28%
Cc1ccc(NC(=O)/C(C#N)=C(\N)C(Cl)(Cl)Cl)nc1 | . | 56µM* | ? | 24µM* | 16% | -8%[57.1 µM]
Cc1cccc(-c2noc(CN(C(=O)c3ccc4c(c3)OCO4)C(C)C)n2)c1 | -28% | 10% | -7%[2.33 µM] | 27µM* | 11% | -17%[11.4 µM]
NS(=O)(=O)c1cccc(NC(=O)CSc2nc3ccccc3c(=O)n2Cc2ccco2)c1 | -19% | . | . | -16% | 1%[57 µM] | -16%
Cc1csc(NC(=O)CSc2nnc(C)c(=O)n2N)n1 | 0% | -1% | 10%[59 µM] | -3% | 44% | -5%
CN(C)c1ccc2c(c1)OC(N)=C(C#N)C2c1cccc(F)c1 (stereo not given) | . | ? | 45µM* | 14% | ? | 50µM*
NC1=C(Br)C(=O)c2ncccc2C1=O | ? | . | . | 7.5µM* | ? | ?
Cc1cc(OCC(=O)N2CCCC2)cc(C)c1Cl | -11% | 12% | 1.3µM* | -3% | 39% | 13%
O=C1C2CCCN2C(=O)N1CCCN1CCN(c2cccc(Cl)c2)CC1 (stereo not given) | -15% | 1% | 15%[59 µM] | -4% | 32% | -13%
NC(=O)C1CCN(C(=O)/C=C/c2ccco2)CC1 | 1% | 8% | 8.9µM* | -13% | 6% | -16%
Cc1nc(SCC(=O)N(CC(C)C)C2CCS(=O)(=O)C2)c2ccccc2n1 (stereo not given) | 0% | 2% | -74%[12.7 µM] | -5% | 42% | -8%
COCCN(C(=O)COC(=O)C12CC3CC(CC(O)(C3)C1)C2)c1c(N)n(Cc2ccccc2)c(=O)[nH]c1=O | -11% | . | . | -7% | . | .
COc1nccc(N2CCC(CC(=O)NCCN3CCC(C)CC3)CC2)n1 | 32% | . | . | . | . | .
CCc1ccc2c(c1)N(C[C@H](C)CN(C)C)c1ccccc1S2 | . | . | 18µM* | . | . | .
Cc1ccc2c(c1)N(CC(=O)NCc1ccco1)C(=O)CO2 | -1% | 8% | -1%[59 µM] | -2% | 24% | -4%[57.1 µM]
CCOC(=O)Cc1c(C)nc2c(-c3ccc(Cl)cc3)cnn2c1C | 6% | 92% | 111% | 19µM* | 59% | 30%

Source: PubChem BioAssay
